According to PubChem BioAssay (NCI):
This is part of a sample that, as a whole, favours compounds with a hit. Of some 79,000 tested, about 15% had one in any assay. Rule as the data show it: active = growth inhibition above about 70%; inactive = the rest.

Tests used:
[1] = NCI Yeast Anticancer Drug Screen. Data for the rad50 strain (AID 155);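 also: 0% = growth of vehicle-only cultures of the same strain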; details: S. cerevisiae rad50 strain growth inhibition; at 50.0 µM; stronger effect = higher value
Summary of the method: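 Relative growth inhibition (compound vs vehicle) was measured in yeast with a defined repair-gene alteration.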

[2] = NCI Yeast Anticancer Drug Screen. Data for the mec2-1 strain (AID 157); details: S. cerevisiae mec2-1 strain, at 50.0 µM, stronger effect = higher value
Summary of the method: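 Compounds were applied to mec2-1 yeast cells. Their growth was then compared with that of vehicle-treated cultures to give growth inhibition.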

[3] = NCI Yeast Anticancer Drug Screen. Data for the sgs1 mgt1 strain (AID 161);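 also: 0% = growth of cultures given vehicle only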; details: S. cerevisiae sgs1 mgt1 strain, at 50.0 µM, stronger effect = higher value
Summary of the method: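 This yeast growth screen uses a strain with defined DNA-repair lesions; compound-treated growth is compared with vehicle-treated growth.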

[4] = NCI Yeast Anticancer Drug Screen. Data for the cln2 rad14 strain (AID 165);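 also: 0% = growth equal to vehicle treated cultures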; details: S. cerevisiae cln2 rad14 strain, at 50.0 µM, stronger effect = higher value
Summary of the method: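 Strain: cln2 rad14 yeast, altered in cell cycle control and DNA damage repair. Read-out: growth inhibition vs vehicle.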

[5] = NCI Yeast Anticancer Drug Screen. Data for the bub3 strain (AID 167); details: S. cerevisiae bub3 mutant strain, at 50.0 µM, stronger effect = higher value
Summary of the method: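 Screening used yeast with an engineered genetic alteration affecting cell cycle control. Compound-exposed cultures were compared with vehicle cultures, and reduced growth was taken as inhibition.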

[6] = NCI Yeast Anticancer Drug Screen. Data for the mlh1 rad18 strain (AID 175); details: S. cerevisiae mlh1 rad18 strain growth inhibition; at 50.0 µM; stronger effect = higher value
Summary of the method: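 A repair-deficient yeast strain is exposed to test compound, and growth is scored relative to vehicle-treated controls.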

Measured: growth inhibition

N#C/C(=C\c1cc(Br)c(O)c(Br)c1)c1ccccn1
inactive: [1] 50.5% | [2] 50.1% | [3] 24.4% | [4] 2.55% | [5] -3.35%

C=CCOC(=O)C(O)C=C (stereo not drawn)
inactive: [1] 7.9% | [2] -12.3% | [3] 2.3% | [4] 16.4% | [5] -1.6%

CCOC(=O)c1cc(C)nc2c(Cl)cc(Cl)cc12
inactive: [1] 13% | [2] 10.8% | [3] -34.4% | [4] -2.9% | [5] 10.4%

O=[N+]([O-])c1cc(F)ccc1-c1ccc(F)cc1
inactive: [1] 2.35% | [2] -4.85% | [3] 0.7% | [4] -20.7% | [5] 2.8%

O=C(O)c1cnccn1
inactive: [1] 18.8% | [2] 4.3% | [3] 16.9% | [4] 12.6% | [5] 1.2%

CC(=O)Oc1cc(I)cc(C(=O)O)c1
inactive: [1] -10% | [2] 9.85% | [3] -1.05% | [4] -9.15% | [5] 3.3%

COc1cc(/C=C/c2ccnnc2)cc(OC)c1OC
inactive: [1] -9.2% | [2] 15.3% | [3] 16.8% | [4] -0.35% | [5] 15.3%

COc1cc(C(C)C)c(Oc2c(C)c(OC)cc(C(C)C)c2O)cc1C (tested in a mixture with another compound)
inactive: [1] -7.5% | [2] -21.4% | [3] -9.6% | [4] -11.1% | [5] 7.9%

O=[N+]([O-])c1cccc(C2OCC3(CO2)COC(c2cccc([N+](=O)[O-])c2)OC3)c1 (stereo not drawn)
inactive: [1] 2.95% | [2] -21.8% | [3] 6.5% | [4] 10.2% | [5] -3.1%

Cc1ccc(NC(=O)C2CCN(C)CC2)cc1
inactive: [1] -14.3% | [2] -15% | [3] -16.7% | [4] -23.4% | [5] -8.7%

CC(=O)NNc1nc(C)c(C(=O)/C=C/c2ccc(/C=C/C(=O)c3sc(NNC(C)=O)nc3C)cc2)s1
inactive: [1] -29.6% | [2] -3.4% | [3] -37.6% | [4] 6.25% | [5] -13.2%

CCc1ccc(NC(=O)c2cc(OC)c(OC)c(OC)c2)cc1
inactive: [1] 1.1% | [2] 29.4% | [3] 2.6% | [4] -12.3% | [5] 17.5%

CCN(CC)C(=O)CCC1CCCCC1
inactive: [1] -35% | [2] -18.9% | [3] -11.9% | [4] -39.3% | [5] -14.1%

O=C(C[n+]1csc2ccccc21)c1ccc(-c2ccccc2)cc1
inactive: [1] 18.1% | [2] 9.8% | [3] -11.9% | [4] -3.05% | [5] 11.6%

COc1ccc(/C=C/C(C)=O)c(OC)c1
inactive: [1] 3% | [2] -12.3% | [3] 2.15% | [4] -20.6% | [5] 0.05%

CCCCCCCCCCCCC(O)C(=O)O (stereo not drawn)
inactive: [1] 12.3% | [2] -17.9% | [3] 10.2% | [4] 12.8% | [5] 35.7%

O=Cc1c2c(cc3c1CC1(C3)Cc3cc4c(c(C=O)c3C1)CCC4)CCC2
inactive: [1] -26.4% | [2] -40.1% | [3] -25.9% | [4] 3.7% | [5] 26.8%

CCOC(=O)C/C(C)=N/NS(=O)(=O)c1ccc(NC(C)=O)cc1
inactive: [1] -7.6% | [2] -19.6% | [3] 8.25% | [4] -9.3% | [5] -27.3%

CSc1nc(Cl)nc2c1nc(SC)n2-c1ccccc1
inactive: [1] -8.4% | [2] 7.95% | [3] -0.45% | [4] -8.95% | [5] 16.5%

O=C(O)c1c(Cl)c(Cl)c(Cl)c(C(=O)O)c1Cl
inactive: [1] -2.05% | [2] 2.2% | [3] 7.25% | [4] -36.1% | [5] 5.85%

Cc1ccc(C(=O)N2CCCCC2)cc1N=NN(C)C
inactive: [1] 0.05% | [2] -25.5% | [3] -25.6% | [4] 14.3% | [5] -17.6%

CC(C)(C)OC(=O)CN1C(=O)CCC1=O
inactive: [1] 6.25% | [2] 8.65% | [3] 20.2% | [4] -26.1% | [5] 4.45%

O=C(Nc1ccccc1)Sc1ccc(Cl)cc1
inactive: [1] -12.2% | [2] -13.2% | [3] -22.5% | [4] -20.1% | [5] 3.15%

Clc1ccc(CSc2cnnc3c(Br)cccc23)c(Cl)c1
inactive: [1] -5.3% | [2] -11.5% | [3] -10.8% | [4] -39.2% | [5] 1.8%

O=C(C[n+]1ccccc1Cl)c1ccc(I)cc1
inactive: [1] 18.2% | [2] 24.8% | [3] 53% | [4] 9.05% | [5] 19.9%

Nc1ccc(Sc2nnc(N)s2)cc1
inactive: [1] -26% | [2] -16.6% | [3] -53.1% | [4] 6.8% | [5] -31.4%

C=CC1(c2ccc3ccccc3c2)OCC(CC)(CC)CO1
inactive: [1] -18.1% | [2] 7.15% | [3] -3.6% | [4] -4.7% | [5] 7.75%

C(CCN1CCOCC1)CN1CCOCC1
inactive: [1] -3.4% | [2] 4.5% | [3] 0.45% | [4] -4.1% | [5] -10.7%

O=C(O)CC(Cc1ccc2c(c1)OCO2)C(=O)O (stereo not drawn)
inactive: [1] -5.6% | [2] -2.35% | [3] -34.2% | [4] -33.9% | [5] -54.6%

O=C(O)CNC(=O)NNc1ccccc1
inactive: [1] -4.75% | [2] -7.6% | [3] -11% | [4] 28.3% | [5] -10.3%

O=C(O)CCCCCC1=CCCCC1
inactive: [1] 11.9% | [2] 33.2% | [3] 20.9% | [4] 19.2% | [5] 24.6%

O=C(Nc1c(Cl)cccc1Cl)OCc1ccco1
inactive: [1] 7.5% | [2] -10.6% | [3] 24.1% | [4] 3.15% | [5] 23.4%

CC(=O)OC1CN(c2ccc(Br)cc2)CC(OC(C)=O)CN(c2ccc(Br)cc2)C1 (stereo not drawn)
inactive: [1] 6.25% | [2] 9.7% | [3] -13.8% | [4] -32.9% | [5] -5.55%

CC(=O)OCCn1c(Cc2ccc(Cl)cc2)nn(C(C)=O)c1=O
inactive: [1] 14.4% | [2] 5.95% | [3] 20.1% | [4] 6.7% | [5] -15.2%

CC(=O)NS(=O)(=O)c1ccc(NC(=O)COC(=O)c2cccc3c(=O)c4ccccc4[nH]c23)cc1
inactive: [1] -33.1% | [2] 5% | [3] -48.6% | [4] 7.1% | [5] -28.6%

CCCC(CCC)C(=O)O
inactive: [1] -18% | [2] 3.45% | [3] -8.75% | [4] 7.9% | [5] -10.8%

O/N=C(\C(=N/O)Nc1ccc(-c2ccc(NC(=N/O)/C(=N\O)c3ccccc3)cc2)cc1)c1ccccc1
inactive: [1] 7.35% | [2] -43.4% | [3] -8.5% | [4] 1.45% | [5] -14.4%

NC(CCCCC1CCCCC1)C(=O)O (stereo not drawn)
inactive: [1] -5.75% | [2] -29.4% | [3] -18.1% | [4] -37.4% | [5] -28.4%

C=CNc1cccc2ccccc12
inactive: [1] 13.8% | [2] 11.6% | [3] 14.2% | [4] 5.85% | [5] 25.1%

COc1cc2ccccc2ccc1=O
inactive: [1] 13.4% | [2] 7.95% | [3] -6.45% | [4] -3.55% | [5] 13.6% | [6] 4.5%

CCCCNC(=O)Nc1nc2ccccc2s1
inactive: [1] 25.3% | [2] 2.15% | [3] 11.5% | [4] 38% | [5] -3% | [6] -1.7%

Cc1nc(N)nc2ccccc12
inactive: [1] 3.15% | [2] -25.3% | [3] -16% | [4] -5.8% | [5] -7.9% | [6] -16.1%

CCN(CC)c1ccc2cc(C(=O)NC(=O)Oc3ccccc3)c(=O)oc2c1
inactive: [1] 25.1% | [2] -5.5% | [3] -6.05% | [4] 25.1% | [5] -3.2% | [6] 9.35%

COc1ccc(/C=C2\N=C(c3ccccc3)N(Nc3nnc(NN4C(=O)/C(=C/c5ccc(OC)cc5)N=C4c4ccccc4)c4ccccc34)C2=O)cc1
inactive: [1] -9.4% | [2] -10.3% | [3] 1.65% | [4] 8.7% | [5] -21.4% | [6] 4.35%

COC(=O)/C(C#N)=C(C)/C=C/c1ccc(OC)cc1
inactive: [1] 22.6% | [2] 14% | [3] 8% | [4] -15.6% | [5] 18.6% | [6] 22.2%

CCN(CC)c1ccc2cc(C(=O)Nc3cccc4ccccc34)c(=N)oc2c1
inactive: [1] 14.4% | [2] 3.05% | [3] -10.2% | [4] -5.45% | [5] -25.9% | [6] -53.6%

O=C(C[n+]1cccc(Br)c1)c1ccc(F)cc1
inactive: [1] 16.1% | [2] 19.9% | [3] 9.6% | [4] 21.4% | [5] 3.35% | [6] 10.2%
